The source made the active and inactive calls.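 How the source made its calls, unless noted: active means compound raises insulin release from rat beta cells at 5 mM glucose, no numeric limit stated; inactive means the rest.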
Columns and labels:
[1] = stimulators of nuclear beta-catenin in C2C12, primary screen, imaging, WNT3A-conditioned medium, mouse C2C12, NPC library (AID 1117326; in the data active means nuclear beta-catenin stimulation mostly above about 4.2%, no sharp cut-off; inactive means mostly below about 10%; further: reference of the scale not given here); conditions: stronger effect = higher value
[2] = stimulators of insulin release from INS-1E, primary screen, cell-based, 5 mM glucose, NPC library (AID 1117329); conditions: rat INS-1E insulin secretion, at 10 µM, stronger effect = higher value; further: reference of the scale not given here
[3] = growth inhibition of GSK3B-pretreated HCT116 cells – cell-based, CellTiter-Glo, 0.2 to 20 µM (AID 1117336;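 active means compounds lowering colon cancer cell viability after pretreatment blocking the GSK3B kinase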); conditions: HCT116 viability after GSK3B inhibitor, at 20 µM, stronger effect = higher value
[4] = inhibition of endothelial tube formation, primary screen, imaging, VEGF stimulated, CD31 staining, tube area, NPC library (AID 1117340;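 active means compound that reduces growth-factor-driven endothelial tube area in a mixed cell culture, no cutoff stated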); conditions: VEGF-stimulated ADSC/ECFC co-culture, at 10 µM, stronger effect = higher value
[5] = glucagon-like peptide 1 release enhancers, primary assay, NCI-H716 cell line, NPC library (AID 1117341;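 active means compound raises GLP1 secretion from the human gut endocrine cells, with no numeric limit stated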; further: reference of the scale not given here); conditions: NCI-H716 cells, at 10 µM, stronger effect = higher value
[6] = HCT116 colon cancer cell growth inhibition, primary screen, CellTiter-Glo luminescence, NPC library (AID 1117342;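 active means compounds that lower survival of HCT116 colon cancer cells in the luminescence readout, no numeric limit stated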); conditions: at 20 µM (top of the series)
[7] = CellTiter-Glo luminescent readout of SW480 viability loss, NPC library primary (AID 1117343;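 active means compounds that lower viability of the colon cancer cells in the luminescence readout, with no numeric limit stated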); conditions: CellTiter-Glo luminescence; at 20 µM (top of the series)
[8] = decreased DLD-1 cellular survival, CellTiter-Glo luminescent readout, NPC compound collection, primary HTS (AID 1117346;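 active means compounds that lower survival of DLD-1 colon cancer cells in the luminescence readout, no cutoff given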); conditions: DLD-1 viability, CellTiter-Glo luminescence; at 20 µM (top of the series)

Structure (SMILES) | nuclear beta-catenin stimulation ([1]; at 10 µM) | nuclear beta-catenin stimulation ([1]; stimulation, at 2 µM) [%] | insulin secretion stimulation [2] | viability decrease [3] | tube area decrease [4] | GLP1 secretion stimulation [5] | inhibition of viability [6] | viability decrease (inhibition) [7] | viability decrease (inhibition) [8]
O=C1c2ccccc2CCc2ccccc21 | 0.9% (inactive) | -0.9 | 2.7% (inactive) | 7% (inactive) | -5.3% (inactive) | -1.2% (inactive) | 4.6% (inactive) | -8.4% (inactive) | 9.1% (inactive)
Cc1ccc(O)c2ncccc12 | 30.3% (inactive) | 2.4 | -2% (inactive) | 16.6% (inactive) | 5.7% (inactive) | 2.8% (inactive) | 33% (inactive) | 27% (inactive) | 4.9% (inactive)
CCNC(=O)NCc1cccc(Cl)c1 | -1.7% (inactive) | -0.5 | 2.2% (inactive) | -2% (inactive) | 13.7% (inactive) | -2.9% (inactive) | 1.1% (inactive) | 1.2% (inactive) | -6.8% (inactive)
O=C1CCCc2c(O)cccc21 | 1.1% (inactive) | 2.2 | 0.3% (inactive) | 1% (inactive) | 19.3% (inactive) | 2.2% (inactive) | 11.4% (inactive) | 12.5% (inactive) | -7.2% (inactive)
CCCC(=O)Nc1ccc(O)c(C(C)=O)c1 | 1.7% (inactive) | 0.4 | 3.1% (inactive) | -4.4% (inactive) | -7% (inactive) | -3.4% (inactive) | 2.9% (inactive) | -3.5% (inactive) | 2.6% (inactive)
O=C(Nc1ccc(Cl)cc1)Nc1ccc(Cl)c(C(F)(F)F)c1 | 25.5% (inactive) | -0.2 | -0.8% (inactive) | 99.4% (active) | 108% (active) | -3.9% (inactive) | 99.3% (active) | 102% (active) | 102% (active)
CCC(C(=O)NC(=O)NC(C)=O)c1ccccc1 (stereo not given) | 0.9% (inactive) | 0.2 | 0.6% (inactive) | 78.3% (active) | 7.5% (inactive) | -4.7% (inactive) | 46.2% (inactive) | 70.3% (active) | 6.1% (inactive)
N[C@H]1CN(c2c(F)cc3c(=O)c(C(=O)O)cn(C4C[C@@H]4F)c3c2Cl)CC12CC2 (stereo not given in full) | 0.1% (inactive) | 1.9 | 0.95% (inactive) | 40.5% (inactive) | -10.7% (inactive) | -1.5% (inactive) | 34.3% (inactive) | 54.7% (active) | -9.6% (inactive)
CCN1/C(=C/C=C/c2sc3ccccc3[n+]2CC)Sc2ccccc21 | 1.2% (inactive) | 7.5 | -0.5% (inactive) | 99.1% (active) | -349% (inactive) | -2.9% (inactive) | 98.8% (active) | 103% (active) | 102% (active)
O=S(=O)(O)c1ccc2c(N=Nc3ccc(S(=O)(=O)O)c4ccccc34)c(O)c(S(=O)(=O)O)cc2c1 | 0.7% (inactive) | 0.1 | 2.6% (inactive) | 0% (inactive) | 11.5% (inactive) | -3.9% (inactive) | 2.8% (inactive) | 19.3% (inactive) | 6.8% (inactive)
CCCC(CCC)C(N)=O | -0.9% (inactive) | -1 | 2% (inactive) | 1.8% (inactive) | -17.7% (inactive) | 16.4% (inactive) | 16.3% (inactive) | 25.7% (inactive) | 22.3% (inactive)
Oc1ccccc1-c1nnco1 | 0.3% (inactive) | -0.2 | 3.2% (inactive) | -2.4% (inactive) | -3.9% (inactive) | -0.1% (inactive) | 12.2% (inactive) | 22.1% (inactive) | -0.7% (inactive)
NC[C@@H]1O[C@H](O[C@H]2[C@H](O)[C@H](O[C@H]3[C@@H](O)[C@H](N)C[C@H](N)[C@H]3O[C@H]3O[C@H](CN)[C@H](O)[C@H](O)[C@H]3N)O[C@@H]2CO)[C@@H](N)[C@@H](O)[C@@H]1O | -0.3% (inactive) | 0.4 | 3.2% (inactive) | -8.9% (inactive) | -22.4% (inactive) | 63.5% (active) | 9% (inactive) | 31.1% (inactive) | 5% (active)
COc1ccc(CC2c3cc(OC)c(OC)cc3CCN2CCC(=O)OCCCCCOC(=O)CCN2CCc3cc(OC)c(OC)cc3C2Cc2ccc(OC)c(OC)c2)cc1OC (stereo not given) | -1.1% (inactive) | 0.5 | 2.2% (inactive) | -6.9% (inactive) | -3.5% (inactive) | -3.9% (inactive) | -6.4% (inactive) | 39.7% (inactive) | -10.6% (inactive)
CCOCCOC(=O)/C=C/c1ccc(OC)cc1 | 1.4% (inactive) | 1 | -1.7% (inactive) | -11.8% (inactive) | 18.9% (inactive) | -4% (inactive) | -4.53% (inactive) | 17.1% (inactive) | 9.7% (inactive)
